The whole screen tested about 72,000 compounds, of which about 350 (0.49%) were called active. Only a selection was taken, and actives are over-represented in it overall. Values without a mark were called inactive.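 Rule for the calls: active = activity remaining at or below 50% of control, provided the compound also passes the data quality filters; inactive = the rest, including low values that fail the filters.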
Biological target: Ubiquitin carboxyl-terminal hydrolase BAP1 (Homo sapiens) (UniProt Q92560)
Assay: inhibitors of BAP1 deubiquitinase, primary screen, biochemical, Ub-AMC fluorescence, kinetic (AID 436);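 note: 100% = DMSO wells rate and 0% = substrate alone blank rate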
Conditions: recombinant BAP1, Ub-AMC hydrolysis fluorescence kinetic; at 20 µM; hits give low values

Chain of Ubiquitin carboxyl-terminal hydrolase BAP1 (Homo sapiens) (Q92560 whole entry, looked up): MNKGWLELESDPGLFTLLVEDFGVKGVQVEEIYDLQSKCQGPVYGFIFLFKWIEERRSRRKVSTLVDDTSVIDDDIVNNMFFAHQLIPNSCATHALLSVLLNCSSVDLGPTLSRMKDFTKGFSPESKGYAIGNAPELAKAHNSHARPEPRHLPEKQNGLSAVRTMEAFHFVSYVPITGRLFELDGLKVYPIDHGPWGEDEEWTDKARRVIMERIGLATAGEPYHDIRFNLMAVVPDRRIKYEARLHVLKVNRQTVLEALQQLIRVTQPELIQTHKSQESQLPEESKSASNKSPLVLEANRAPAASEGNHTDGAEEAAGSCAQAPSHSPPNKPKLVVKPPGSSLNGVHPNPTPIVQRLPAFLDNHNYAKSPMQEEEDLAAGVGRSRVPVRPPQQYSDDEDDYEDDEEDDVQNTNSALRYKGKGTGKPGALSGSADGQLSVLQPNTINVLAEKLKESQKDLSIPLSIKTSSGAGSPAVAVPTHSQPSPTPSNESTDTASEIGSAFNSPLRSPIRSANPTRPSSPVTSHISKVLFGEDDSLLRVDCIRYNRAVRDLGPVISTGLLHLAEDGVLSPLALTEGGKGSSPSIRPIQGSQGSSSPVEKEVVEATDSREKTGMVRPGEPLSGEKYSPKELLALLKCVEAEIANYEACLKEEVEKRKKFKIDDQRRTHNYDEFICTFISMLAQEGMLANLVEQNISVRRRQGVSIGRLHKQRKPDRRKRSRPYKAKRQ

| Structure (SMILES) | activity remaining (% of control) |
| --- | --- |
| O=C(O)C1C2CCC(O2)C1C(=O)O (stereo not drawn) | 97.4% |
| COc1ccccc1OC(=O)c1ccc(C)c(S(=O)(=O)N2CCOCC2)c1 | 104% |
| CC(=O)c1c(O)c(C)c(O)c(Cc2c(O)c3c(c(C(=O)/C=C/c4ccccc4)c2O)OC(C)(C)C=C3)c1O | 14.8% (active) |
| CCCCC[n+]1ccc(-c2cc[n+](CCCCC)cc2)cc1 | 101% |
| Cc1ccc(Cn2c(C)c3cnn(CC(=O)N4CCC5(CC4)OCCO5)c(=O)c3c2C)cc1 | 105% |
| CCCCCn1c(=O)c(C(=O)NCc2ccccn2)c(O)c2ccccc21 | 39.6% (active) |
| O=C1c2ccccc2C(=O)N1Cc1nc2ccccc2c(=O)n1-c1nccs1 | 84.5% |
| C=CCN1CCC2(C)c3cc(O)ccc3CC1[C@@H]2C (stereo partly drawn) | 96.1% |

Reference: PubChem BioAssay AID436 (Emory University Molecular Libraries Screening Center, 2006)
